SMILES strings stand for the structures. Inconclusive results are not listed. Calls of active or inactive are those of the source. How the source made its calls: active means hit-call score of the fitted dose curve at least 0.9, where 1 is the maximum; inconclusive means response in the unintended direction; inactive means score below 0.9.

Read-out in this assay: xenobiotic metabolism (CYP1A2), CYP1A2 (gene 1544)
Briefly: CLD_CYP1A2_6hr: CellzDirect (CLD) Gene Expression Assay for xenobiotic metabolism (CYP1A2) at 6 hours (AID 2283663).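 On AC50: potency is for induction meaning a rise in mRNA above DMSO.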 The protocol:
CLD_6hr is a cell-based, multiplexed-readout assay that uses hepatocyte, a human liver primary cell, with measurements taken at 6 hours after chemical dosing in a 96-well plate.CLD_CYP1A2_6hr is one of 16 assay component(s) measured or calculated from the CLD_6hr assay. It is designed to make measurements of mRNA induction, a form of inducible reporter, as detected with chemiluminescence signals by Quantitative Nuclease Protection Assay (qNPA) technology.Data from the assay component CLD_CYP1A2_6hr was analyzed at the endpoint, CLD_CYP1A2_6hr, in the positive analysis fitting direction relative to DMSO as the negative control and baseline of activity. Using a type of inducible reporter, gain-of-signal activity can be used to understand changes in the reporter gene as they relate to the gene CYP1A2. Furthermore, this assay endpoint can be referred to as a primary readout. To generalize the intended target to other relatable targets, this assay endpoint is annotated to the cyp intended target family, where subfamily is xenobiotic metabolism.
Human hepatocyte cultures were treated daily for two consecutive days with fresh dosing solutions containing appropriate concentrations of the 320 ToxCast chemicals (chemical identities were blinded to CellzDirect and other ToxCast collaborators), vehicle control (0.2% DMSO), and positive control inducers as summarized in Table 1. Due to the large number of treatment groups and chemicals examined, the ToxCast chemicals were divided into two groups (spanning two independent cultures of hepatocytes from separate donor preparations (Hu778: ToxCast plates 1 and 2; Hu776: ToxCast plates 3 and 4). Each preparation of human hepatocyte cultures was treated with respective vehicle control, medium only control, set of six positive controls/reference chemicals for the five hepatic receptor pathways, and a subset of eight of the ToxCast chemicals (indoxacarb, pyrithiobac-sodium, norflurazon, cyhalofop-butyl, methomyl, thiram, acetochlor, and propiconazole). These replicate data, coupled with internal replicates designed within the blinded ToxCast chemical library, provided additional data to evaluate interindividual differences between hepatocyte preparations and their potential impact on chemical profiles.Cell morphology and integrity were evaluated using phase-contrast microscopy as an indicator of hepatocyte cell health (Tyson & Green, 1987). Cultures for each treatment group (i.e., media, vehicle [0.2% DMSO], positive control inducers [multiple concentrations], and the ToxCast chemicals [multiple concentrations]) were observed and cell morphology was assessed relative to vehicle control cultures at each harvest time point (0, 6, 24, or 48 h). […] Images were evaluated at the conclusion of the study to assess changes in cell integrity and account for the effects of chemical exposure on uncharacteristic changes in concentration-dependent gene expression profiles. The results from these determinations of apparent cytotoxicity were annotated (yes/no) alongside the corresponding qNPA data for reference.At the conclusion of each treatment period, hepatocyte cultures (96-well) were washed with 1 volume of HBSS, lysed by addition of 25 ul ArrayPlate lysis buffer (HTG, Tucson, AZ), and 70 ul/well of Denaturation Oil, denatured by incubation at 95C for 10 min, and frozen at approximately -70C until analysis by nuclease protection assay (qNPA) (Roberts et al., 2007). For qNPA analysis, cell lysates were thawed at 50C for approximately 30 min, qNPA probes were added, and samples were incubated at 95C for 10 min to begin the detection process by denaturing the target RNA, dissociating the duplexes and secondary structure hybridization. At the conclusion of the hybridization period, S1 nuclease reagent was added to each sample to digest all nonprotected nucleotides at 50C for 60-90 min. […]
For `CCOC(=O)[C@H](C)Oc1ccc(Oc2nc3ccc(Cl)cc3o2)cc1`, the result was inactive.

What is called AC50 is the midpoint of the concentration-response curve, whichever way the signal moves. Take `COC(=O)c1c(Cl)nn(C)c1S(=O)(=O)NC(=O)Nc1nc(OC)cc(OC)n1`: the AC50 was 2540 nM (active).

For the compound `CC1(C)C(C=C(Cl)Cl)C1C(=O)OCc1cccc(Oc2ccccc2)c1` (stereo not given), the compound was called inactive.

`CCCCC(CC)COC(=O)c1ccccc1C(=O)O` (stereo not given): the result was inactive.

Turning to `CCNc1nc(N)nc(Cl)n1`, the call was inactive.

Take `CC(C)(C)[C@@H](O)[C@@H](Cc1ccc(Cl)cc1)n1cncn1`: the outcome was inactive.

`c1ccc2[nH]c(-c3cscn3)nc2c1`: the half-maximal activity concentration (AC50) is 5820 nM (active).

As to `COC(=O)c1ccc(I)cc1S(=O)(=O)NC(=O)Nc1nc(C)nc(OC)n1`, the result was inactive.

`CCSC(=O)N(CC(C)C)CC(C)C`: the compound was called inactive.

Take `CCCCOC(=O)[C@@H](C)Oc1ccc(Oc2ccc(C(F)(F)F)cn2)cc1`: the compound was called inactive.

Regarding `COC(=O)c1ccccc1C(=O)O`, the compound was called inactive.

Turning to `CCC(C)OC(=O)N1CCCCC1CCO` (stereo not given), the compound was classed as inactive.

With `S=C(S)NCCNC(=S)S.[Mn+2].[S-]C([S-])=NCCN=C([S-])[S-].[Zn+2]`, the AC50 is 2750 nM (active).

Consider `COC(=O)CSc1cc(N=c2sc(=O)n3n2CCCC3)c(F)cc1Cl`, for which the result was inactive.

`CCCCOC(=O)C(C)Oc1ccc(Oc2ccc(C(F)(F)F)cn2)cc1` (stereo not given): the compound was classed as inactive.

For the compound `c1ccc(Nc2ccccc2)cc1`, the result was inactive.

Turning to `CCCCCOC(=O)COc1cc(N2C(=O)C3=C(CCCC3)C2=O)c(F)cc1Cl`, the compound was classed as inactive.

For `S=C([S-])NCCNC(=S)[S-].[Mn+2]`, the result was inactive.

Take `O=C(O)C1(C(=O)Nc2ccc(Cl)cc2Cl)CC1`: the compound was classed as inactive.

For the compound `CSC(=O)c1cccc2nnsc12`, the AC50 was 33300 nM (active).

For `COc1nc(C)nc(NC(=O)NS(=O)(=O)c2ccccc2OCCCl)n1`, the call was inactive.

`COC(=O)c1ccccc1S(=O)(=O)NC(=O)Nc1nc(OC(F)F)cc(OC(F)F)n1`: the compound was called inactive.

For `CCOC(=O)C(C)Oc1ccc(Oc2cnc3cc(Cl)ccc3n2)cc1` (stereo not given), the outcome was inactive.

With `Oc1ccc(C(c2ccc(O)cc2)C(Cl)(Cl)Cl)cc1`, the half-maximal activity concentration (AC50) is 266 nM (active).

For the compound `COCCO`, the compound was called inactive.

`CCCCOCCOCCOCc1cc2c(cc1CCC)OCO2`: the AC50 was 5750 nM (active).

Regarding `CCN(Cc1c(F)cccc1Cl)c1c([N+](=O)[O-])cc(C(F)(F)F)cc1[N+](=O)[O-]`, the concentration at half-maximal activity (AC50) was 1740 nM (active).

In the case of `CCCOC(=O)NCCCN(C)C`, the result was inactive.

As for `COC(=O)c1cccc(C)c1S(=O)(=O)NC(=O)Nc1nc(OCC(F)(F)F)nc(N(C)C)n1`, the AC50 is 5980 nM (active).

For `CCCN(CCC)c1c([N+](=O)[O-])cc(C(F)(F)F)c(N)c1[N+](=O)[O-]`, the compound was called inactive.

For `CC(C)(c1ccc(O)cc1)c1ccc(O)cc1`, the compound was called inactive.

On to `CCCCC(CC)CN1C(=O)C2C3C=CC(C3)C2C1=O` (stereo not given), for which the call was inactive.

Turning to `COc1c(Cl)ccc(Cl)c1C(=O)O`, the call was inactive.

For the compound `N#CSCSc1nc2ccccc2s1`, the result was inactive.

`O=C(Nc1ccc([N+](=O)[O-])cc1Cl)c1cc(Cl)ccc1O`: the concentration at half-maximal activity (AC50) was 163 nM (active).

Regarding `CCN(CC)C(=O)c1cccc(C)c1`, the compound was classed as inactive.

With `CN(C)C(=O)Nc1ccc(Cl)c(Cl)c1`, the half-maximal activity concentration (AC50) is 3050 nM (active).

As to `CCCN(CCC)C(=O)SCC`, the compound was classed as inactive.

In the case of `CCCOC(=O)c1ccc(C(=O)OCCC)nc1`, the call was inactive.

Turning to `CCC(O)=C1C(=O)CC(C(=O)O)CC1=O` (stereo not given), the AC50 was 1890 nM (active).

(Values after PubChem BioAssay (EPA / NIEHS).)
